# Pf growth 96h: P. falciparum growth inhibition at 96 hour, primary screen for plastid delayed-death inhibitors; P. falciparum luciferase reporter growth, 96 h; Potency, µM (highest dose often 28.7 µM), without a hit: top-dose activity change, negative = inhibition, most hits filed as inhibitors; 320,000 compounds, 6.9% hits; further: potency means the concentration at half of the fitted maximal effect; on the % scale 0 is the no-effect control and ±100 the full control effect
#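 96 h incubation, 37 C, 5% CO2, of luciferase-reporter P. falciparum-infected RBCs (2% hematocrit, 0.05% parasitemia final) with test compounds; endpoint luminescence.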
# CHX counter: affects cycloheximide protein synthesis inhibition readout, counter-screen. cell reporter, cycloheximide protein synthesis inhibition counterscreen. max response, %. 300,000 compounds, 12% hits; in the data active means max response mostly above about 13%, no sharp cut-off; inactive means mostly below about 14%; further: read at 38.3 µM for the half of the compounds with a filed dose; 0% is about no effect
# Pf growth 48h: inhibits P. falciparum growth in the first generation, 48 h | Potency, µM (highest dose often 28.7 µM), inactives show at the highest dose activity change, negative = inhibition, hits mostly inhibitors | 310,000 compounds, 5.9% hits | P. falciparum luciferase growth in erythrocytes, 48 h; further: potency means the concentration at half of the fitted maximal effect; on the % scale 0 is the no-effect control and ±100 the full control effect
#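 Growth was read as firefly luciferase luminescence after a 48 h, 37 C, 5% CO2 exposure of compounds to reporter-bearing P. falciparum cultures (0.1% parasitemia, 2% hematocrit final) in Albumax-supplemented RPMI 1640.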
# Shiga inhibitor: blocks Shiga toxin action in Vero cells | Vero cells, Shiga toxin protein synthesis inhibition reporter | inhibition, % at 38.7 µM | 290,000 compounds, 9.2% hits | AID 2315; in the data active means inhibition mostly above about 28%, no sharp cut-off; inactive means mostly below about 43%; further: 0% is about no effect
# An asterisk follows results filed as active; i = inactive; ? = inconclusive; nt = no result given; + = active, no number; [ ] = another dose, or the depositor's remark. Only some compounds are listed: those with a hit (about 21% of all), similar ones and a draw of the others. Unless noted, the call rests on the fitted dose curve; in most records, active means well fitted inhibition curve with a large enough effect; inconclusive means small, poorly fitted or top-dose-only effect, or another doubt; inactive means no such curve, though single readings can be large or run the other way.
SMILES,Pf growth 96h,CHX counter,Pf growth 48h,Shiga inhibitor
CSc1nc(S(=O)(=O)c2ccccc2)c(Cl)s1,-48%[1.15 µM],4,?,7
COc1ccc(C(=O)NN2CC(O)=C(c3nc4ccccc4n3C)C2=N)cc1OC,32%,-3,24%,-18
Cc1ccc(/C([O-])=C(/C(=S)NCc2ccc3c(c2)OCO3)[n+]2ccc(N(C)C)cc2)c(C)c1,-12%,-3,-14%,5
COc1ccc(C2NC(=S)NC(C)=C2C(=O)Nc2ccccn2)cc1 (stereo not drawn),-21%,36*,23%,34*
CC(Cc1ccco1)NC(=O)c1ccc(C(F)(F)F)cc1 (stereo not drawn),447%,43*,320%,+
COc1ccc(CCNC(=O)C(C)SCc2ccccc2)cc1 (stereo not drawn),45%,-2,-20%,-6
O=C(O)CN1C(=O)C2C3CC(C2C1=O)C1C(c2ccc(F)cc2)c2sc(=O)[nH]c2SC31 (stereo not drawn),-22%,-2,1%,-7
COc1cc([C@@H]2CC=C(C(=O)O)[C@H](c3ccc(Cl)cc3)N2S(=O)(=O)c2ccc(C)cc2)cc(OC)c1OC,9.3µM*,nt,9.3µM*,nt
CCOc1ccccc1-n1c(CNc2ccc(F)cc2)nnc1SCC(=O)NCc1ccco1,5%,22*,12µM*,29
O=C(O)C(=O)/C(=C\c1cccc(Cl)c1)c1ccc2ccccc2n1,196%,93*,275%,110*
COc1cccc(C(=O)C2CCCN(C(=O)c3ccccc3Cl)C2)c1 (stereo not drawn),?,15,-6%,13
CCOc1cccc(-c2nn3c(-c4cc(C)[nH]n4)nnc3s2)c1,1.7µM*,10,?,15
COCCn1c(SCC(=O)NC2CCCC(C)C2C)nc2ccccc2c1=O (stereo not drawn),-21%,nt,2%,nt
Cc1cccc(NC(=O)c2ccc3c(c2)C(=O)N(c2ccccc2C)C3=O)n1,94%,nt,80%,nt
COc1cc(C(=O)N/C(=C\c2cn(C)c3ccccc23)C(=O)NCCN2CCOCC2)cc(OC)c1OC,21%,-2,0%,-5
O=C(O)/C=C/c1cccc(NC(=O)c2ccc(Cl)cc2)c1,5%,3,0.33µM*,34
COc1ccc(-c2cn[nH]c2-c2ccc(OC)cc2O)cc1,12µM*,16,9.3µM*,-4
CN(c1ccc(Cl)cc1)c1cc(=O)n(C)c2ccccc12,-11%,-4,5.9µM*,32
CN(Cc1ccccc1)C(=O)C1CCN(S(=O)(=O)c2cccc3nonc23)CC1,13µM*,-2,-9%,-7
CC(C)n1nccc1N(Cc1ccc(Br)cc1)S(=O)(=O)c1ccccc1,5.2µM*,-5,13µM*,11
O=C(NC(=O)N1CCN(c2ccc([N+](=O)[O-])cn2)CC1)c1c(Cl)cccc1Cl,25%,5,14%,-11
Cc1sc2nc(CSCC(=O)Nc3ccccc3C#N)[nH]c(=O)c2c1C,5.2µM*,-1,-8%,-7
Cc1c(OC(C)C(=O)NCc2ccccn2)ccc2c3c(c(=O)oc12)CCCC3 (stereo not drawn),1.7µM*,6,?,-15
CCc1nc(Nc2ccncc2)c2oc3ccccc3c2n1,nt,-2,13µM*,-10
CCOCCCn1c(SC(C(=O)Nc2cc(C)ccc2C)c2ccccc2)nnc1-c1ccc(Cl)cc1 (stereo not drawn),9.3µM*,-1,12µM*,17
SMILES,Pf growth 96h,CHX counter,Pf growth 48h,Shiga inhibitor
COC(=O)C1C(=O)C2=C(CC1C)Nc1ccccc1NC2c1ccc(C)s1 (stereo not drawn),28%,-3,6%,-4
CCOC(=O)C1=CC[C@]2(C)c3c(c4ccccc4n3C)C(=O)C1N2C,?,nt,13µM*,nt
CCCC(C(=O)NCc1ccco1)N(C(=O)CNS(=O)(=O)c1ccccc1)c1ccccc1OC (stereo not drawn),?,1,10µM*,35
O=C(/C=C/c1ccco1)Nc1sc2c(c1C(=O)O)CCC2,65%,43*,38%,52*
CCOC(=O)c1nn(-c2ccccc2)c(=O)cc1OCC(=O)Nc1ccccc1OCC,10%,nt,4%,nt
C/C(=N\NC(=O)c1ccccc1F)c1ccc(C#N)cc1,172%,38*,176%,129*
N#Cc1ccccc1OCC(=O)Nc1ccc2c(c1)OCCCO2,0%,50*,42%,77*
Cc1[nH]c2ccccc2c1N=Nc1ccccc1F,5%,24*,14%,53*
CCOC(=O)c1cc(-c2csc(Nc3c(C)cc(C)cc3C)n2)on1,4%,1,-1%,-10
O=C(COC(=O)c1ccc2c(c1)OCO2)Nc1nc(-c2ccccc2)cs1,-10%,0,15%,7
CCCCOC(=O)C(C)Sc1n[nH]c(=O)[nH]c1=O (stereo not drawn),?,-10,-17%,-28
COc1ccc(CN(C(=O)c2ccccc2Br)C2CCS(=O)(=O)C2)cc1 (stereo not drawn),9%,-4,10%,-7
O=S(=O)(c1ccc(F)cc1)N1CCN(c2nc(-c3cccnc3)nc3ccccc23)CC1,10µM*,nt,9.3µM*,nt
O=C(NCc1ccccc1)C1=C[C@H](c2csc3ccccc23)C[C@H](OCCCCO)O1,?,8,?,14
CCc1ccccc1NC(=O)CNC(=O)c1cccc(S(=O)(=O)N2CCN(Cc3ccccc3)CC2)c1,-19%,nt,?,nt
Cc1cccc(OC2CCN(Cc3nc(CC4CC4)no3)CC2)c1,4.7µM*,-3,9%,-9
COc1cccc(/C=N/NC(=O)N/N=C/c2cccc(OC)c2O)c1O,?,25*,?,nt
Cc1cc(OCC(=O)Nc2nccs2)c2c(C)cc(=O)oc2c1,?,-1,?,2
CCOCCCn1c(=N)c(S(=O)(=O)c2ccc(C)cc2)cc2c(=O)n3cc(C)ccc3nc21,?,-1,0%,19
COc1ccccc1CC(=O)N1CCC(n2nccc2NC(=O)C2CCOC2)CC1 (stereo not drawn),-13%,12,3%,-13
CN(C(=O)COC(=O)c1ccccc1NCCO)C1CCS(=O)(=O)C1 (stereo not drawn),0%,nt,-19%,nt
Cc1ccc(S(=O)(=O)N2CCOCC2)cc1NC(=O)CSc1nnc(C2CC2)n1C1CC1,-14%,nt,-2%,nt
CCOc1cc(/C=C2\SC(=S)N(N3CCOCC3)C2=O)ccc1O,21%,-6,-1%,-6
O=C(CSc1nc2ccccc2nc1N1CCOCC1)Nc1ccccc1F,-15%,20*,0%,24*
O=C(NCCc1ccccc1)C1CCN(S(=O)(=O)c2cccc3nsnc23)CC1,?,-3,-6%,-3
SMILES,Pf growth 96h,CHX counter,Pf growth 48h,Shiga inhibitor
Cn1nnnc1SCc1ccc(C(=O)Nc2nccs2)cc1,nt,37*,67%,51*
CCOCCCNC(=O)C1CCC(CNS(=O)(=O)c2cccc3nsnc23)CC1 (stereo not drawn),3.7µM*,-2,2%,9
O=C1NC(=S)S/C1=C1\Sc2ccccc2N1CCCS(=O)(=O)O,7.4µM*,-2,7%,-3
COC(=O)C1=C(C(=O)OC)C2C(C)=CC(C)=CN2C(C(=O)OC)=C1C(=O)OC (stereo not drawn),?,-2,-25%,-3
CC(=O)Nc1ccc(C(=O)Nc2ccc3c(c2)OCCO3)cc1,?,27*,nt,42*
CC(C)NC(=O)NC(=O)CSc1nncs1,29%,2,-26%,-5
CS(=O)(=O)N(CC(=O)Nc1ccc2c(c1)OCCO2)Cc1ccc(Cl)cc1,nt,22*,25%,33*
Cc1ccc(CNC(=O)c2nnn(CC(=O)Nc3cccc(C)c3C)c2N)cc1,9%,10,7%,6
Cc1ccc(/C=N/n2c(C3CCCCC3)n[nH]c2=S)s1,2.1µM*,-1,?,-6

# Screening results deposited in PubChem BioAssay by National Center for Advancing Translational Sciences (NCATS).
